# Assay results published in the supplement of paper PMC8728848.
# This is one part of a sample in which the strongest signals are shown more often than they occur.
# Assays:
# Assay in all cases: glycan array binding signal (z-score within array); higher = stronger binding
# Details in all cases: glycan notation: IUPAC condensed, linker removed
# [1] = target: Gal(b1-4)GlcNAc(b1-6)[Gal(b1-4)GlcNAc(b1-3)]GalNAc
# In short: (§1)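 From the Consortium for Functional Glycomics database, 3228 arrays were curated, keeping only those whose protein sequence was available. Binding is given as a within-array Z-score averaged across arrays sharing a protein sequence and across linkers. Negative Z-scores can be read as non-binding.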
# [2] = target: Gal3S(b1-3)GalNAc
# In short: as §1
# [3] = target: Gal3S4S(b1-4)GlcNAc
# In short: as §1
# [4] = target: Gal3S6S(b1-4)GlcNAc
# In short: as §1
# [5] = target: GalNAc(b1-4)GlcNAc(b1-2)Man
# In short: as §1
# [6] = target: GlcNAc(a1-4)Gal(b1-4)GlcNAc(b1-3)Gal(b1-4)GlcNAc
# In short: as §1
# [7] = target: GlcNAc(b1-2)Man(a1-3)[GlcNAc(b1-2)Man(a1-6)]Man(b1-4)GlcNAc(b1-4)GlcNAc
# In short: as §1
# [8] = target: GlcNAc(b1-2)Man(a1-3)[GlcNAc(b1-2)Man(a1-6)]Man(b1-4)GlcNAc(b1-4)[Fuc(a1-6)]GlcNAc
# In short: as §1
# [9] = target: GlcNAc(b1-3)Gal(b1-4)GlcNAc(b1-3)Gal(b1-4)GlcNAc(b1-3)Gal(b1-4)GlcNAc(b1-3)Gal(b1-4)GlcNAc(b1-2)Man(a1-3)[GlcNAc(b1-3)Gal(b1-4)GlcNAc(b1-3)Gal(b1-4)GlcNAc(b1-3)Gal(b1-4)GlcNAc(b1-3)Gal(b1-4)GlcNAc(b1-2)Man(a1-6)]Man(b1-4)GlcNAc(b1-4)GlcNAc
# In short: as §1
# [10] = target: GlcNAc(b1-3)Gal(b1-4)GlcNAc(b1-3)Gal(b1-4)GlcNAc(b1-3)Gal(b1-4)GlcNAc(b1-3)Gal(b1-4)GlcNAc(b1-2)Man(a1-3)[GlcNAc(b1-3)Gal(b1-4)GlcNAc(b1-3)Gal(b1-4)GlcNAc(b1-3)Gal(b1-4)GlcNAc(b1-3)Gal(b1-4)GlcNAc(b1-2)Man(a1-6)]Man(b1-4)GlcNAc(b1-4)[Fuc(a1-6)]GlcNAc
# In short: as §1
# [11] = target: GlcNAc(b1-3)Gal(b1-4)GlcNAc(b1-3)GalNAc
# In short: as §1
# [12] = target: GlcNAc(b1-3)[GlcNAc(b1-6)]GalNAc
# In short: as §1
# [13] = target: GlcNAc(b1-6)GalNAc
# In short: as §1
# [14] = target: Kdn(a2-3)Gal(b1-4)Glc
# In short: as §1
# [15] = target: Man(a1-2)Man(a1-3)[Man(a1-6)]Man(a1-6)[Man(a1-2)Man(a1-3)]Man(b1-4)GlcNAc(b1-4)GlcNAc
# In short: as §1
# [16] = target: Man(a1-3)[Man(a1-6)]Man(b1-4)GlcNAc(b1-4)GlcNAc
# In short: as §1
# [17] = target: Neu5Ac(a2-3)Gal(b1-4)[Fuc(a1-3)]GlcNAc(b1-3)Gal(b1-4)GlcNAc
# In short: as §1
# [18] = target: Neu5Ac(a2-3)Gal6S(b1-4)[Fuc(a1-3)]GlcNAc
# In short: as §1
# [19] = target: Neu5Ac(a2-6)Gal(b1-3)GlcNAc(b1-3)[Gal(b1-4)GlcNAc(b1-6)]Gal(b1-4)Glc
# In short: as §1
# [20] = target: Neu5Ac(a2-8)Neu5Ac(a2-3)Gal(b1-3)GalNAc(b1-4)[Neu5Ac(a2-8)Neu5Ac(a2-3)]Gal(b1-4)Glc
# In short: as §1
# [21] = target: Neu5Ac(a2-8)Neu5Ac(a2-3)Gal(b1-4)GlcNAc
# In short: as §1
# [22] = target: Neu5Gc(a2-3)Gal(b1-4)GlcNAc(b1-3)Gal(b1-4)GlcNAc(b1-2)Man(a1-3)[Neu5Gc(a2-3)Gal(b1-4)GlcNAc(b1-3)Gal(b1-4)GlcNAc(b1-2)Man(a1-6)]Man(b1-4)GlcNAc(b1-4)GlcNAc
# In short: as §1
# [23] = target: Neu5Gc(a2-6)Gal(b1-4)GlcNAc
# In short: as §1
# [24] = target: Neu5Gc(a2-8)Neu5Gc(a2-3)Gal(b1-4)GlcNAc
# In short: as §1
binder,measurement,setting,value
"Gal 3C (Homo sapiens), P17931 (protein) YGAPAGPLIVPYNLPLPGGVVPRMLITILGTVKPNANRIALDFQRGNDVAFHFNPRFNENNRRVIVCNTKLDNNWGREERQSVFPFESGKPFKIQVLVEPDHFKVAVNDAHLLQYNHRVKKLNEISKLGISGDIDLTSASYTMI",glycan array binding signal (z-score),[1],-0.244
same,glycan array binding signal (z-score),[2],-0.289
same,glycan array binding signal (z-score),[3],-0.291
same,glycan array binding signal (z-score),[4],-0.289
same,glycan array binding signal (z-score),[5],-0.274
same,glycan array binding signal (z-score),[6],-0.2
same,glycan array binding signal (z-score),[7],-0.279
same,glycan array binding signal (z-score),[8],-0.196
same,glycan array binding signal (z-score),[9],4.63
same,glycan array binding signal (z-score),[10],4.02
same,glycan array binding signal (z-score),[11],-0.286
same,glycan array binding signal (z-score),[12],-0.331
same,glycan array binding signal (z-score),[13],-0.322
same,glycan array binding signal (z-score),[14],-0.237
same,glycan array binding signal (z-score),[15],-0.298
same,glycan array binding signal (z-score),[16],-0.065
same,glycan array binding signal (z-score),[17],-0.191
same,glycan array binding signal (z-score),[18],-0.327
same,glycan array binding signal (z-score),[19],-0.3
same,glycan array binding signal (z-score),[20],-0.226
same,glycan array binding signal (z-score),[21],-0.266
same,glycan array binding signal (z-score),[22],-0.152
same,glycan array binding signal (z-score),[23],-0.31
same,glycan array binding signal (z-score),[24],-0.336
